The record followed here is PubChem BioAssay AID1851 (National Center for Advancing Translational Sciences (NCATS), 2009).

Screen size: about 16,000 compounds; about 2,600 (16%) were called active. Not shown: some 20% with an inconclusive outcome. The call rests on the fitted dose curve; in most records, active means well fitted curve in the direction sought with a large enough effect; inconclusive means small, poorly fitted or top-dose-only effect, or effect the other way; inactive means no such curve, though single readings can be large or run the other way. Not all results are given here.
On the % scale 0 is the no-effect control and ±100 the full control effect.

Chain of Cytochrome P450 2D6 (Homo sapiens) (P10635 whole entry, looked up): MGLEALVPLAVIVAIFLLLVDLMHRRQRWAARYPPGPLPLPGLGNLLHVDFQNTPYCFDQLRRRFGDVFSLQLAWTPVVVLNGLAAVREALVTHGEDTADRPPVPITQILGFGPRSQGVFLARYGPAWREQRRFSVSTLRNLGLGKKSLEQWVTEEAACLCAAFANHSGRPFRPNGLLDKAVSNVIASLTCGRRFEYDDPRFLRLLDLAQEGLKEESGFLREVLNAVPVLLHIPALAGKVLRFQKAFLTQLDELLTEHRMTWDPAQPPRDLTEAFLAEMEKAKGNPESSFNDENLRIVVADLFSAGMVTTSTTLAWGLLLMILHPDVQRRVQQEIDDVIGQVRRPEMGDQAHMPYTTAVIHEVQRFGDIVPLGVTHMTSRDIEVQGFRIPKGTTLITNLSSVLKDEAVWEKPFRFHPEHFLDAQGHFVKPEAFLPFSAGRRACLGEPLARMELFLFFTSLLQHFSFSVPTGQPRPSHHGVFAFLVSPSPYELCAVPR

This assay concerns the target Cytochrome P450 2D6 (Homo sapiens) (UniProt P10635). Kind of assay: Cytochrome panel assay with activity outcomes. Conditions: recombinant CYP, pro-luciferin dealkylation, luminescence, p450-cyp2d6; series mostly up to 57.1 µM; activity, negative = inhibition: at the top concentration.
Take `O=C(O)c1ccccc1Nc1cccc(OCc2ccc3ccccc3n2)c1`: the AC50 (commonly the concentration at which the activity in the assay is half-maximal) was 7.94 µM (active).
Regarding `O=C1CCCC=C1[C@@H](O)C1CCCCC1`, the activity, negative = inhibition is 11.1% [at 11.4 µM] (inactive).
Take `COCOc1cc(OC)ccc1C(=O)/C=C\c1ccc2c(c1)OCO2`: the AC50 is 3.98 µM (active).
Turning to `O=C(CSc1n[nH]c(-c2ccccc2O)n1)N1CCCc2ccccc21`, the AC50 is 25.1 µM (active).
For the compound `CCC(C)n1nnc2c(=O)oc3ccccc3c21` (stereo unspecified), the “activity, negative = inhibition” value is 9.18% (inactive).
In the case of `Nc1ccc(-c2nc3c(Cl)c(N)ccc3[nH]2)cc1`, the “activity, negative = inhibition” value was -29.2% (inactive).
For the compound `O=C(c1cccc(F)c1)N1CCC2(CCCN(Cc3ccncc3)C2)CC1`, the half-maximal activity concentration (AC50) was 7.94 µM (active).
For `Cn1cc(-c2nc3cnc(Oc4ccccc4)nc3n(C3CC3)c2=O)c2ccccc21`, the “activity, negative = inhibition” value was -3.06% (inactive).
The same measure, in the same setting: as for `Nc1ccn([C@H]2O[C@@H](COP(=O)(O)O)[C@@H](O)[C@H]2O)c(=O)n1`, the figure is 0.248% [at 11.4 µM] (inactive); as for `NC(N)=NC(N)=Nc1ccccc1` (tested in a mixture with another compound), -8.99% [at 11.4 µM] (inactive); as for `NC(N)=NC(N)=Nc1ccccc1`, 2.4% (inactive).
In the case of `O=C(CSc1nc2ccccc2c(=O)n1Cc1ccccc1)NCc1ccco1`, the “activity, negative = inhibition” value was 12.5% (inactive).
For the compound `O=C(CCN1C(=O)c2cccc3cccc(c23)C1=O)N1CCN(Cc2ccc3c(c2)OCO3)CC1`, the concentration at half-maximal activity (AC50) is 14.1 µM (active).
Turning to `CC1(C)N=C(N)N=C(N)N1c1cccc(CSc2ccccc2)c1`, the AC50 is 0.251 µM (active).
Regarding `COc1ccc(-n2c(=O)c(-c3cccs3)nc3cnc(Nc4cccc(OC)c4)nc32)cc1`, the “activity, negative = inhibition” value is 6% (inactive).
Same read-out and setting: as for `CC(C)[C@]1(Cl)CC[C@@H]2[C@]3(C)CCC[C@@](C)(C(=O)O)[C@H]3C[C@H](Cl)[C@@]2(Cl)[C@H]1Cl`, the figure is 4.09% [at 11.4 µM] (inactive); as for `O=C(O)/C(=C\c1ccccc1)c1ccccc1`, -2.29% [at 11.4 µM] (inactive).
As for `CN(C)S(=O)(=O)c1nc(Cl)c2[nH]cnc2n1`, the activity, negative = inhibition is 9.4% [at 11.4 µM] (inactive).
As for `Nc1nc(Cl)nc2c1ncn2[C@@H]1O[C@@H](CO)[C@@H](O)[C@H]1O`, the “activity, negative = inhibition” value is -1.08% (inactive).
Take `CCCCCCC/C=C\CCCCCCCCC(=O)O`: the “activity, negative = inhibition” value was -11% (inactive).
In the case of `CCCn1nc2cc(C(=O)NCc3ccc(C)cc3)ccc2c1OC`, the “activity, negative = inhibition” value is -3.19% (inactive).
In the case of `COc1cccc(C2=NOC(C(=O)NCc3ccccn3)C2)c1` (stereo unspecified), the “activity, negative = inhibition” value was -3.24% (inactive).
Turning to `CC[C@H](CO)NCCN[C@@H](CC)CO`, the activity, negative = inhibition is 2.22% [at 25.6 µM] (inactive).
The same measure, in the same setting: as for `Cc1cc(-c2ccc(Cl)cc2)oc(=O)c1NC(=O)c1ccccc1`, the figure is -25.3% (inactive); as for `CNc1nc(-c2cccc(C#N)c2)nc2ccccc12`, 8.46% (inactive); as for `Cc1nc2cnc(Oc3cccc(Cl)c3)nc2n(CCC#N)c1=O`, -5.99% (inactive).
Regarding `c1cncc(CNc2nc(-c3ccc4c(c3)OCO4)nc3ccccc23)c1`, the half-maximal activity concentration (AC50) was 12.6 µM (active).
As to `Cc1ccc(C)c(-n2c(Cc3cc(=O)[nH]c(=O)[nH]3)nnc2SCC(=O)NCC2CCCO2)c1` (stereo unspecified), the “activity, negative = inhibition” value was 5.39% (inactive).
On to `Cc1snc(SCC(=O)N/N=C(\N)COc2cccc(C(F)(F)F)c2)c1C#N`, for which the “activity, negative = inhibition” value is -10.3% (inactive).
In the case of `Cc1cccc(-n2cnc(C(=O)NC3CCCCCC3)c2)n1`, the “activity, negative = inhibition” value was 2.81% (inactive).
Turning to `CCC/C=C(\CCC)C(NS(=O)(=O)c1ccc(C(F)(F)F)cc1)c1ccc(C(=O)OC)cc1` (stereo unspecified), the “activity, negative = inhibition” value was 2.44% (inactive).
On to `Cn1c(=O)c2[nH]c(SCCN3CCOCC3)nc2n(C)c1=S`, for which the activity, negative = inhibition is 0.168% [at 11.4 µM] (inactive).
Take `COc1ccc(CCn2c3c(c(=O)[nH]c2=O)C(NC(=O)c2cccs2)(C(F)(F)F)C(=O)N3)cc1OC` (stereo unspecified): the “activity, negative = inhibition” value is 1.98% (inactive).
The same measure, in the same setting: as for `Cc1cc(C)n2c(SCC(=O)N(C)C3CCS(=O)(=O)C3)nnc2n1` (stereo unspecified), the figure is -4.18% (inactive).
Take `Cc1cc(NC(=S)NC(=O)CC(C)C)ccc1Br`: the “activity, negative = inhibition” value is -0.0883% (inactive).
`CC(=O)Nc1ccc(C#Cc2ccc(NC(C)=O)cc2)cc1`: the “activity, negative = inhibition” value is 1.93% (inactive).
For `CN[C@]1(C)[C@@H]2CC[C@@H](C2)C1(C)C`, the “activity, negative = inhibition” value is 5.59% (inactive).
Take `COc1cccc(Cn2c(NCc3cccnc3)nc3c2c(=O)n(C)c(=O)n3C)c1`: the “activity, negative = inhibition” value is -24.9% (inactive).
`Cc1cc2c(cc1C)NC(c1nc3ccccc3[nH]1)C1=C(CC(C)(C)CC1=O)N2` (stereo unspecified): the “activity, negative = inhibition” value is -11.2% (inactive).
Turning to `O=C(O)CCCC[C@H]1CCSS1`, the “activity, negative = inhibition” value was 2.47% (inactive).
For `COc1cccc(-c2nc(N(C)C)c3ccccc3n2)c1`, the concentration at half-maximal activity (AC50) is 12.6 µM (active).
For the compound `Cc1ccc2nc(C3CCCN(C(=S)Nc4ccccc4C)C3)[nH]c2c1` (stereo unspecified), the AC50 was 2 µM (active).
Take `N#C/C(=C\c1ccc(O)c(O)c1)C(=O)OCCc1cccs1`: the concentration at half-maximal activity (AC50) was 12.6 µM (active).
With `CCC1Oc2ccccc2N(CC(=O)NCCCN2CCCCC2C)C1=O` (stereo unspecified), the concentration at half-maximal activity (AC50) is 3.16 µM (active).
Take `Cc1ccc2nc(-c3ccc(NC(=O)Cc4cccs4)cc3)[nH]c2c1`: the “activity, negative = inhibition” value was -5.32% (inactive).
Turning to `Cc1ccc(C(C(=O)NCc2ccco2)N(C(=O)CNC(=O)c2cccs2)c2ccc(C)cc2C)cc1` (stereo unspecified), the “activity, negative = inhibition” value is 21.5% (inactive).
Turning to `Cc1nc2cncnc2n(-c2ccccc2)c1=O`, the “activity, negative = inhibition” value is -8.35% (inactive).
As for `Cn1c(C(=O)N2COCC2(C)C)cc2c(=O)n3ccccc3nc21`, the “activity, negative = inhibition” value was 9.88% (inactive).
Consider `COC(=O)c1ccc(NC(C)=O)o1`, for which the “activity, negative = inhibition” value is -1.04% (inactive).
The same measure, in the same setting: as for `COc1ccc2cc(CCNC(=O)C3CC3)c(=O)[nH]c2c1`, the figure is 5.67% (inactive).
Regarding `CCn1c(COc2ccc(C)cc2)nnc1SCc1ccc(C#N)cc1`, the “activity, negative = inhibition” value was -22.7% (inactive).
